PubChem BioAssay (NCI)
The panel holds about 83,000 compounds, 20% with a hit somewhere; the sample as a whole holds those more often.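 Compound tested at a single concentration for 48 hours in 96-well plates; a percent growth value below 10 was scored as active.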 A number with no mark means an inactive call. Activity calls are given as the source filed them.

Assays:
Test in all cases: NCI-60 one-dose screen, 48 h (100 = growth as untreated, 0 = no growth, -100 = all killed)
Details in all cases: 10 µM unless noted
NCI-H23 lung = system: NCI-H23 lung
NCI-H226 lung = system: NCI-H226 lung
NCI-H322M lung = system: NCI-H322M lung
HOP-62 NSCLC = system: HOP-62 NSCLC
NCI-H460 lung = system: NCI-H460 lung
NCI-H522 lung = system: NCI-H522 lung
A549/ATCC NSCLC = system: A549/ATCC NSCLC
786-0 renal = system: 786-0 renal
COLO 205 colon = system: COLO 205 colon
DU-145 prostate = system: DU-145 prostate
K-562 leukemia = system: K-562 leukemia
MALME-3M melanoma = system: MALME-3M melanoma
MDA-MB-231 breast = system: MDA-MB-231 breast
RXF 393 renal = system: RXF 393 renal
SF-268 CNS = system: SF-268 CNS
SF-295 CNS = system: SF-295 CNS
SF-539 CNS = system: SF-539 CNS
UACC-257 melanoma = system: UACC-257 melanoma
M14 melanoma = system: M14 melanoma

| Compound | growth (NCI-H23 lung) [%] | growth (NCI-H226 lung) [%] | growth (NCI-H322M lung) [%] | growth (HOP-62 NSCLC) [%] | growth (NCI-H460 lung) | growth (NCI-H522 lung) | growth (A549/ATCC NSCLC) [%] | growth (786-0 renal) [%] | growth (COLO 205 colon) | growth (DU-145 prostate) [%] | growth (K-562 leukemia) [%] | growth (MALME-3M melanoma) [%] | growth (MDA-MB-231 breast) [%] | growth (RXF 393 renal) | growth (SF-268 CNS) [%] | growth (SF-295 CNS) [%] | growth (SF-539 CNS) | growth (UACC-257 melanoma) [%] | growth (M14 melanoma) [%] |
| --- | --- | --- | --- | --- | --- | --- | --- | --- | --- | --- | --- | --- | --- | --- | --- | --- | --- | --- | --- |
| C=CCN1C(=O)/C(=c2\sc3n(c2=O)C2C(NN=3)N(CC)C(=O)N2CC)c2ccccc21 (stereo not given) | 26.7 | 62.7 | 49.4 | 32.4 | 9.1% (active) | -15.9% (active) | 23.9 | 32.3 | -14.2% (active) | 17 | 10 | 66 | 47.1 | 7.25% (active) | 47.3 | 12.9 | 4.08% (active) | 63.3 | 14.4 |
| O/N=C/c1ccncc1 | 101 | 107 | 110 | 104 | 106% | 83.7% | 96.5 | 109 | 108% | 103 | 106 | 98.7 | 118 | 122% | 111 | 96 | 115% | 100 | 115 |
| O=C(/C=C/c1cn(-c2ccccc2)nc1-c1ccccc1)OCc1cn(-c2cccc([N+](=O)[O-])c2)nn1 | 91.4 | 97.1 | 94.7 | 81.7 | 93.7% | 60.4% | 67.8 | 91.2 | 89.5% | 103 | 76.2 | 97.9 | 72.8 | 105% | 93.3 | 97.8 | 89.2% | 44.9 | – |
| COc1ccc(-n2c(COc3ccc(F)cc3)n[nH]c2=S)cc1 | 112 | 101 | 96.8 | 105 | 110% | 90.3% | 131 | 102 | 116% | 112 | 129 | 115 | 89.3 | 80.3% | 97.8 | 74.1 | 101% | 186 | – |
| O=[N+]([O-])c1ccc(N=Nc2c(NNc3ccc([N+](=O)[O-])cn3)cc(S(=O)(=O)O)c3ccccc23)nc1 | 81.2 | 95.8 | 60.8 | 85.5 | 63.7% | 84.9% | 89.2 | 109 | 106% | 74.9 | 94.3 | 129 | 57 | 120% | 63.9 | 114 | 89.3% | 101 | – |
| CN(C)c1ccc(/C=C\c2cccc[n+]2C)cc1 | 46.6 | 67.7 | 102 | 48 | 69.5% | 30.5% | 20.8 | 69.3 | -35.6% (active) | 70.1 | 21 | 57.4 | 73.4 | 86.6% | 26.7 | 19 | 58.9% | 31.7 | – |
| ClC1(Cl)C2CCCCCCC21 (stereo not given) | 107 | 103 | 109 | 108 | 107% | 84.5% | 98.2 | 94.9 | 129% | 121 | 97.8 | 107 | 122 | 117% | 112 | 101 | 117% | 106 | – |
| C=CCOC(=O)C1=C(C)NC2=C(C(=O)CCC2)C1c1ccc(F)cc1 (stereo not given) | 92.4 | 89.9 | 95.6 | 85.9 | 106% | 82.4% | 97.3 | 99.9 | 103% | 113 | 96.3 | 111 | 98 | 111% | 106 | 102 | 102% | 92.8 | – |
| Cc1cc(-c2ccc(N=Nc3c(S(=O)(=O)O)cc4cc(S(=O)(=O)O)cc(O)c4c3O)c(C)c2)ccc1N=Nc1c(S(=O)(=O)O)cc2cc(S(=O)(=O)O)cc(O)c2c1O | 101 | 99.3 | 80.7 | 82.7 | 130% | 99.3% | 101 | 113 | 92% | 112 | 125 | 100 | 107 | 80.1% | 104 | 94.1 | 101% | 102 | – |
| N=C(N)c1ccc(NCCNc2ccc(C(=N)N)cc2)cc1 | 85.9 | 62.6 | 95.5 | 121 | 50.3% | 92.9% | 42.2 | 117 | 142% | 106 | 82.1 | 100 | 87.3 | 98.3% | 113 | 66.3 | 84.7% | 62.3 | 125 |
| Cc1nc(N)nc2c1CCC(Nc1ccccc1)S2 (stereo not given) | 104 | 99.1 | 101 | 112 | 109% | 91% | 97.6 | 103 | 107% | 106 | 93.4 | 96.3 | 106 | 107% | 94.7 | 104 | 96.7% | 101 | 108 |
| O=C(c1ccccc1)C(CCc1ccccn1)CCc1ccccn1 | 106 | 104 | 117 | 93.1 | 110% | 89.5% | 98.3 | 98.4 | 105% | 101 | 96.2 | 82.4 | 99.5 | 120% | 101 | 110 | 103% | 109 | 93.7 |
| COc1cc(/C=C2\CN(C(=O)OC(C)(C)C)C/C(=C\c3ccc(O)c(OC)c3)C2=O)ccc1O | 97.8 | 94.6 | 100 | 98 | 91.7% | 64.5% | 73.2 | 93.3 | 110% | 101 | 80.1 | 97.5 | 86.1 | 102% | 89.5 | 101 | 106% | 73.6 | 93.9 |
| CCOC(=O)CCN(CCC(=O)OCC)c1ccccc1 | 101 | 98.4 | 110 | 86 | 111% | 89.8% | 99.6 | 105 | 93.7% | 111 | 121 | 120 | 111 | 81.3% | 93.6 | 107 | 92.4% | 96.4 | 86.6 |
| Clc1ccc(-c2nc(-c3cccs3)no2)cc1 | 89.9 | 97.3 | 99.4 | 85.9 | 97.4% | 85.8% | 94.8 | 94.5 | 109% | 97.4 | 101 | 111 | 84.2 | 114% | 102 | 108 | 102% | 86.4 | – |
| C/C(=N\NC(=O)CSc1nc2ccccc2c(=O)n1CCc1ccc(S(N)(=O)=O)cc1)c1ccc(Br)cc1 | 60.4 | 95.2 | 97.2 | 77.4 | 30.8% | 62.5% | 47.3 | 49.8 | 93.6% | 99 | 54.3 | 54.4 | 36.9 | 99.1% | 99.4 | 89.9 | 83.1% | 83.3 | – |
